# This is a sample that favours compounds with a hit; in the whole collection about 4.2% have one here.
# USP10 block: inhibitors of human USP10 deubiquitinase; purified USP10, Ub-rhodamine fluorescence, 60 min; inhibition, % at 20 µM; actives 1.1% (n = 47,000); AID 1645856
# USP7 block: human USP7 deubiquitinase inhibition; Q93009; purified USP7, Ub-rhodamine cleavage fluorescence; inhibition, % at 20 µM; actives 0.3% (n = 47,000)
# USP28 inh: blocks human USP28 ubiquitin-rhodamine cleavage | Q96RU2 | purified USP28, Ub-rhodamine cleavage fluorescence, 30 min | inhibition, % at 25 µM | actives 3% (n = 47,000) | AID 1645857
# UCHL1 block: blocks human UCHL1 ubiquitin-rhodamine cleavage. AID 1645859. actives 0.2% (n = 47,000). inhibition, % at 20 µM. purified UCHL1, Ub-rhodamine cleavage fluorescence. P09936
# OTUD3 block: blocks human OTUD3 ubiquitin-rhodamine cleavage | Q5T2D3 | purified OTUD3, Ub-rhodamine fluorescence, 2 h | inhibition, % at 25 µM | actives 0.7% (n = 47,000)
# * = called active by the depositor; . = not tested or not shown. Cut-off read from the data, not from the text of the source: active = inhibition above about 30%; inactive = the rest.
SMILES,USP10 block,USP7 block,USP28 inh,UCHL1 block,OTUD3 block
O=c1cc(CNc2ccc(Br)cc2)nc2nc(-c3ccccc3)[nH]n12,-8.4,-40.0,41.5*,-64.5,36.0*
CC(CCc1ccccc1)NC(=O)COc1ccc(Cl)c(Cl)c1 (stereo not given),12.9,-32.3,31.1*,9.6,22.3
COc1cccc(NC(=O)c2nnn(-c3ccccc3)n2)c1,3.3,-11.0,66.3*,-0.1,-1.7
COc1ccc(Cn2cnc3c([nH]c4ccc(Br)cc43)c2=O)cc1,-0.3,3.4,-23.9,3.2,-20.0
Nc1nonc1C(=O)NCCNCc1cccc(OCc2ccc(Cl)cc2)c1,1.8,-55.2,55.6*,0.1,-3.1
CC(=O)c1ccc(NC(=O)CSc2nc(-c3ccccc3)nc3c2COC(C)(C)C3)cc1,34.0*,10.3,4.5,2.4,30.5*
CCCc1nc2sc3c(NCc4ccco4)ncnc3c2c2c1CCC2,-1.6,-3.1,80.2*,-3.1,-27.8
O=C(Oc1cc(O)cc2c1C[C@@H](OC(=O)c1cc(O)c(O)c(O)c1)[C@@H](c1cc(O)c(O)c(O)c1)O2)c1cc(O)c(O)c(O)c1,-9.9,15.2,77.8*,11.0,72.9*
COc1cc(OC)c(NC(=O)Cn2c(=O)n(-c3ccc(CC(=O)NCC4CCCO4)cc3)c(=O)c3ccccc32)cc1Cl (stereo not given),-0.1,4.2,.,4.1,-4.2
Cc1cc(N2CCC(NC(=O)NCc3ccc(F)cc3)C2=O)ccc1F (stereo not given),5.3,3.2,3.3,0.4,7.9
Cc1cccc(NC(=O)Nc2ccc(C)n(CC(=O)Nc3ccc(C)c(C)c3)c2=O)c1,42.5*,9.8,-3.2,-1.3,-10.4
Cc1nc2ccc(NC(=O)Nc3ccccc3F)cc2s1,-5.2,-0.5,40.4*,-4.2,-14.3
COc1cc(-n2c(=O)c3ccccc3n(CC(=O)NCCc3ccccc3)c2=O)cc(OC)c1OC,0.0,4.1,13.2,0.1,19.4
Clc1ccc(Cc2nnc(-c3cnc4onc(C5CCCC5)c4c3)o2)cc1,-4.6,2.8,0.8,-2.0,18.5
CC(=O)Nc1ccc(-c2nc(Cn3cc(C)cn3)c(C)o2)cc1,-2.1,-1.5,33.4*,-3.4,2.7
CC(Sc1nnc(-c2ccccc2F)n1Cc1ccccc1)C(=O)N1CCc2ccccc21 (stereo not given),5.8,-1.7,17.7,5.3,25.1
Cc1occ2c1C(=O)c1c(O)ccc(O)c1C2,89.1*,98.7*,89.2*,97.0*,93.6*
C/C(=C\c1ccccc1)CN1CCC(O)(c2ccc(C)cc2)CC1,2.0,-0.8,11.3,4.3,10.4
Cc1ccc2[nH]c(=O)c(-c3noc(CCC(=O)NC4CCCC4)n3)cc2c1,8.0,5.3,-30.6,1.7,-26.9
CCCCCC1OC(=O)c2c(C)cccc2Oc2ccc(O)c(CO)c2/C=C/C1O (stereo not given),11.9,-15.2,47.2*,13.8,20.1
COc1ccc(CNC(=O)c2cc(C3CC3)nc3c2cnn3C(C)C)cc1,-10.0,-0.2,17.6,-0.3,-17.3
Cc1ccc(CNC(=O)CN2C(=O)c3ccccc3C2c2c(-c3ccccc3)[nH]c3ccccc23)o1 (stereo not given),-9.8,-4.4,4.0,3.5,1.9
CC1OC2CC(=O)OC2C2=C1C(=O)c1c(O)cccc1C2=O (stereo not given),-6.8,-56.7,56.4*,24.8,45.0*
CC1=C(C(=O)Nc2cccnc2)C(c2cccnc2)n2nc(C(F)(F)F)nc2N1 (stereo not given),-0.7,3.5,14.2,2.0,9.4
Cc1cc(C)c(NC(=O)Cn2c(=O)n(CCC(=O)NCc3ccc4c(c3)OCO4)c(=O)c3sccc32)c(C)c1,56.9*,30.3*,49.3*,7.7,33.9*
SMILES,USP10 block,USP7 block,USP28 inh,UCHL1 block,OTUD3 block
Cc1ccc(CNC(=O)c2cc(=O)nc3sc(N4CCCCCC4)nn23)cc1,-0.1,-9.4,17.1,0.7,10.6
COc1ccc(C(=O)N2CC[C@@H]3Oc4ccccc4S(=O)(=O)N(C)[C@H]3CC2)cc1,1.2,0.2,4.7,1.7,14.8
CC(C)C[C@H](NC(=O)c1ccc2nc(-n3cccc3)sc2c1)C(=O)NCc1ccco1,13.5,-1.7,-21.0,-3.1,-14.4
c1ccc(N2CCN(c3nc4ccccc4n4nnnc34)CC2)nc1,-4.6,-164.1,-203.0,-158.3,-193.4
c1ccc2oc(-c3cn[nH]c3)nc2c1,1.2,3.8,12.2,0.9,14.6
O=C(Cc1nnc(-c2cnccn2)o1)NCc1ccc(F)cc1,-1.4,1.8,0.4,4.2,4.6
CO[C@@H]1C[C@@H](C[C@H]2CC[C@H](C)[C@H]([C@@H](C)C(=O)O)O2)O[C@]2(O[C@](C)([C@H]3CC[C@@](C)([C@@H]4O[C@@H]([C@H]5O[C@](C)(O)[C@H](C)C[C@@H]5C)C[C@@H]4C)O3)C[C@H]2C)[C@@H]1C,7.6,1.7,5.1,0.8,14.8
COc1ccc(OC)c(-c2csc(N(CCc3ccccc3)C(=O)C3CC3)n2)c1,7.5,6.9,.,1.7,-6.4

# Source: PubChem
